# Screening results deposited in PubChem by National Center for Advancing Translational Sciences (NCATS).
# Only a selection was taken, and hits are over-represented in it overall.
# SARS PLpro yeast = SARS-CoV PLP inhibition in yeast | S. cerevisiae expressing SARS-CoV PLpro, growth rescue | 330,000 tested, 0.19% active | Potency, µM (top dose mostly 32.9 µM), without a hit: top-dose activity, positive = growth rescue, actives largely listed as activators; also: potency is read from the fitted curve at half-maximal effect; 0% is about no effect; nearly all actives have a fitted effect of over 55% in size
# NS1 function inh = influenza NS1 inhibition; Potency, µM (top dose mostly 46.1 µM), for the others: at the top dose activity, positive = more growth; 270,000 tested, 0.4% active; AID 2326; also: potency is read from the fitted curve at half-maximal effect; actives are rising curves; nearly all actives have a fitted effect of over 50% in size
#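 Compounds were scored for reversing the slow growth caused by influenza A NS1 in S. cerevisiae, measured by optical density at 600 nm. Assay medium contained 2% galactose at pH 6.0; NS1-free yeast of the same strain were the positive control.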
# CHX counter = counter-screen for Shiga toxin inhibitors: cycloheximide protein synthesis inhibition; 300,000 tested, 12% active; cell reporter, cycloheximide protein synthesis inhibition counterscreen; max response, %; AID 2314; in the data active = max response mostly above about 13%, no sharp cut-off; inactive = mostly below about 14%; also: read at 38.3 µM for the half of the compounds with a filed dose; 0% is about no effect
# Tb PYK inh = inhibitors of Trypanosoma brucei pyruvate kinase; TbPYK enzyme, Kinase-Glo Plus ATP luminescence, 45 min; Potency, µM (series often up to 76.8 µM), for inactives: at the highest dose activity, negative = inhibition, usual class: inhibitors; 410,000 tested, 0.12% active; active = well fitted curve in the direction sought with a large enough effect; inconclusive = small, poorly fitted or top-dose-only effect, or another doubt; inactive = no such curve, though single readings can be large; an effect the other way counts as inactive or inconclusive; also: potency is read from the fitted curve at half-maximal effect; % is scaled to controls: 0 for no effect and ±100 for the full control effect; nearly all actives have a fitted effect of over 50% in size
#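 Assay buffer: 50 mM TEA pH 7.2, 100 mM KCl, 10 mM MgCl2, 0.05% BSA, 0.01% Tween-20. Pyruvate kinase from T. brucei plus substrate met compound, then ADP (130 uM final). Luminescence was read post 45 min RT.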
# Shiga inhibitor = inhibitors of Shiga toxin in Vero cells; Vero cells, Shiga toxin protein synthesis inhibition reporter; inhibition, % at 38.7 µM; 290,000 tested, 9.2% active; AID 2315; in the data active = inhibition mostly above about 28%, no sharp cut-off; inactive = mostly below about 43%; also: 0% is about no effect
# LmPK inhibitor = LmPK (Leishmania mexicana) enzyme inhibition; Q27686; purified LmPK, Kinase-Glo ATP luminescence, 1 h; Potency, µM (series often up to 57.5 µM), inactives show at the highest dose activity change, negative = inhibition, actives largely listed as inhibitors; 290,000 tested, 0.37% active; active = well fitted curve in the direction sought with a large enough effect; inconclusive = small, poorly fitted or top-dose-only effect, or another doubt; inactive = no such curve, though single readings can be large; an effect the other way counts as inactive or inconclusive; also: potency is read from the fitted curve at half-maximal effect; % is scaled to controls: 0 for no effect and ±100 for the full control effect
# Target sequence (Q27686 whole entry, looked up): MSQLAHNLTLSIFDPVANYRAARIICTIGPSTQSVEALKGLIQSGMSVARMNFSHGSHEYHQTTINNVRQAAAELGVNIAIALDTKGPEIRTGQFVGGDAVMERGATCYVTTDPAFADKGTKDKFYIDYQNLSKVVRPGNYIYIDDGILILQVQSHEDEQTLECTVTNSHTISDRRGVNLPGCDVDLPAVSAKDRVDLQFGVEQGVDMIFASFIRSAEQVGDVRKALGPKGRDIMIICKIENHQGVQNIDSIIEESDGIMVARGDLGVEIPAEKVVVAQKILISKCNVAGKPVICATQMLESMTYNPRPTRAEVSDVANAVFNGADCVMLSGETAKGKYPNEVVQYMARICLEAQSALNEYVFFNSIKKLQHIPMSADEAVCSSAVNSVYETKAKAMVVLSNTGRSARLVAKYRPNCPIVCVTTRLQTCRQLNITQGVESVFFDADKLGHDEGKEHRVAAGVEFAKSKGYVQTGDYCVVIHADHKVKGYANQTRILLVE
#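 Purified LmPK (0.1 nM) with 0.5 mM PEP and 0.1 mM ADP in imidazole buffer pH 7.2 with MgCl2/KCl, 1 h at room temperature. ATP formed was read by luciferase luminescence and normalized to no-enzyme and uninhibited controls.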
# Numbers without * were called inactive; ? = inconclusive; / = no result shown; [ ] = another dose, or the depositor's remark. Unless noted, calls follow the shape of the full dose curve.
SMILES,SARS PLpro yeast,NS1 function inh,CHX counter,Tb PYK inh,Shiga inhibitor,LmPK inhibitor
Cc1sc2nc3n(c(=O)c2c1C)CCCCC3,-9%,-15%,8,-5%,13,0%
COC(=O)c1ccc(NC(=O)Nc2ccc(F)cc2F)cc1,-1%,0%,37*,2%,143*,0%
CCCC/C=C/[C@H](c1ccccc1)[C@H](CO)Cc1ccc([N+](=O)[O-])cc1,/,/,6,/,16,/
CCN(CC)C(=O)c1ccc(C(=O)Nc2ccc(F)cc2)cc1,0%,/,/,-3%,/,/
CCC(=O)Nc1nnc(SCC(=O)NC2CCCC2)s1,2%,2%,-4,0%,-7,-2%
Cc1ccc(Nc2ncc3c(=O)[nH][nH]c(=O)c3n2)cc1,/,/,/,4%,/,/
COc1ccc(C(=O)NCC2CCCO2)cc1OC (centres undefined),-4%,0%,-2,-9%,12,-1%
O=C(NCCN1CCOCC1)c1noc2c1CCc1ccccc1-2,-1%,2%,49*,0%,71*,-11%
O=C(c1cccs1)c1cn(CC(=O)N2CCc3ccccc3C2)c2ccccc12,4%,-51%,48*,5%,5,1%
CCCOC1CCCN(C(=O)c2ccc(OC)c(OC3CCN(C(C)C)CC3)c2)C1 (centres undefined),5%,-13%,19*,4%,20,3%
CC(=O)Cc1nsc(NC(=O)c2ccc(-c3ccc(F)cc3)o2)n1,0%,0%,16*,13%,13,3%
CC(=O)n1nc(-c2ccccc2)nc1NCc1ccc(F)cc1,-2%,-7%,20*,0%,46,-10%
COc1cc(CNc2ccc3[nH]c(=O)[nH]c3c2)ccc1OCc1ccc(C)cc1,-1%,6%,26*,2%,118*,-1%
O=C(Nc1ccncc1)Nc1ccccn1,2%,-6%,-4,3%,60,-4%
O=C(NCCCn1ccnc1)c1cc2ccccc2oc1=O,-8%,3%,13*,9%,-3,-3%
c1ccc2c(c1)ncc1cccn12,1%,-21%,2,-4%,-21,4%
CCOc1ccc(C2C(=O)N(C3CCCCC3)CC(=O)N2CCc2ccccc2)cc1OC (centres undefined),/,/,/,-4%,/,/
Cc1ccc2c(c1)CCCN2C(=O)CSc1ccccc1,1%,-29%,12*,-5%,53,-4%
CCOC(=S)SCc1cn2ccccc2n1,-2%,/,30*,7%,42*,1%
COc1ccc(C(=O)N2CCCCC2c2cc(C(=O)NCc3cccnc3)no2)cc1 (centres undefined),/,/,/,-5%,/,/
O=C(NCc1ccco1)c1ccc2[nH]c(=O)c(=O)[nH]c2c1,11%,-8%,-4,0%,-5,6%
COc1cccc(/C=C2\Oc3cc(OCC(=O)N4CCCCC4)ccc3C2=O)c1OC,-45%,-14%,15,2%,45*,3%
COc1cccc(OC)c1C(=O)NC(=S)Nc1ccc2c(c1)OCCO2,-2%,-6%,34*,-4%,42*,-1%
O=C(NP(=O)(N1CCCC1)N1CCCC1)C1=C(N2CCOCC2)/C(=C/c2cccc([N+](=O)[O-])c2)CC1,1%,/,7,-4%,24,-2%
c1cc(CNc2ccc3c(c2)OCCO3)ccn1,1%,9%,53*,-8%,83*,-3%
SMILES,SARS PLpro yeast,NS1 function inh,CHX counter,Tb PYK inh,Shiga inhibitor,LmPK inhibitor
O=C(O)Cc1sc(-c2ccccc2Cl)nc1-c1ccccc1,1%,/,4,-5%,-7,-13%
CCC(C)NC(=O)COCc1cc(-c2ccc3c(c2)OCO3)on1 (centres undefined),0%,3%,1,0%,23,1%
Cc1cc(C)nc(SC/C=C/c2ccccc2)n1,-1%,-46%,23*,2%,/,3%
CCN(CC)c1ccc(/C=C(\C#N)C(=O)NCc2ccco2)cc1,3%,-19%,36*,/,43*,-4%
COc1cc(OC)cc(C(=O)Nc2ccc3oc(-c4ccccc4C)nc3c2)c1,/,/,/,-9%,/,/
COc1ccccc1NC(=O)c1ccc(-c2ccc(Br)cc2)o1,-11%,-20%,10,4%,21,5%
Cc1ccc(NC(=O)CC2SC(=O)N(c3ccccc3)C2=O)cc1 (centres undefined),-40%,8%,27*,-14%,51*,2%
Cc1cccnc1CCNC(=O)CCc1nnc(-c2ccccc2)o1,0%,6%,8,-3%,-5,5%
CCc1ccc(-n2c(=O)c3c4c(sc3n(Cc3cc(=O)n5c(C)cccc5n3)c2=O)CCC4)cc1,/,/,/,1%,/,/
N#Cc1ccccc1OCC(=O)Nc1ccc2c(c1)OCCCO2,-17%,-1%,50*,-2%,77*,-3%
CN(C)/C=N/c1sc2c(c1C#N)CC(C)(C)NC2(C)C,25%,2%[9.22 µM],0,-2%,-1,-13%
OC1(c2ccc(Cl)cc2)CCN(Cc2nc(-c3cnccn3)no2)CC1,0%,4%,-3,-3%,7,-1%
CCOC(=O)C1(Cc2cccc(Cl)c2)CCCN(C(=O)c2cc(C)on2)C1 (centres undefined),-6%,-30%,28*,-9%,59*,-4%
CC1(C)CC(=O)c2cnc(NC(=O)CCc3ccccc3)nc2C1,2%,-3%,0,0%,-4,-7%
O=C(CCS(=O)(=O)c1ccc(Br)cc1)Nc1ccc2c(c1)OCO2,6%,-1%,15*,-7%,36,4%
CN1C[C@@H]2[C@@H]3C(=O)N(C)C(=O)[C@@H]3[C@](C)(C1=O)N2C(=O)c1ccccc1,/,/,/,-2%,/,/
Cc1cc(-c2cc(NC=O)c3ncc(-c4cccc(C(=O)NCCN(C)C)c4)n3c2)cc(C)c1O,/,/,/,0%,/,/
Cc1cc(C)c(NC(=O)NC(=O)c2ccc(F)cc2)c(C)n1,2%,9%,28*,-3%,34*,-4%
COc1ccc(CCNC(=O)c2ccc3c(c2)OCCO3)cc1,-1%,/,35*,2%,84*,1%
O=C(COc1ncnc2sccc12)N1CCN(C(=O)c2ccco2)CC1,-2%,/,-3,-1%,-12,2%
CCOC(=O)N1CCC(N2Cc3cccc(C(=O)N4CCN(c5cccc(C)c5C)CC4)c3C2=O)CC1,-3%,/,-2,8%,14,11%
O=C(NCc1nc(-c2ccccc2)cs1)c1ccccc1,-2%,-34%,19*,1%,30*,3%
COc1ccccc1CCNC(=O)CCc1c(C)c2cc3c(C)coc3c(C)c2oc1=O,/,/,/,-10%,/,/
Cc1cccc(OCC2=N/C(=C\N(C)C)C(=O)O2)c1,4%,3%,22*,-5%,41,1%
COc1ccc(C(=O)NCC(c2cccs2)S(=O)(=O)c2ccc(F)c(C)c2)cc1 (centres undefined),/,/,/,-1%,/,/
